Compound activity: PubChem, several laboratories
In the library only some 2.7% were active in any assay of this set; here they are far more common.
SENP7 inh: inhibitors of human SENP7 protease | inhibition, % at 5 µM | Q9BQF6 | 330,000 compounds, 1.5% hits | recombinant SENP7, Z-RLRGG-aminoluciferin luminescence, 40 min;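 active = inhibition above about 50% at the single test dose, limit read from the data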
SENP8 block-1: inhibitors of human SENP8 protease; recombinant SENP8, Nedd8 substrate fluorescence; 360,000 compounds, 0.64% hits; inhibition, % at 20 µM; Q96LD8; in the data active = inhibition mostly above about 40%, no sharp cut-off; inactive = mostly below about 27%
Target sequence (Q96LD8 whole entry, looked up): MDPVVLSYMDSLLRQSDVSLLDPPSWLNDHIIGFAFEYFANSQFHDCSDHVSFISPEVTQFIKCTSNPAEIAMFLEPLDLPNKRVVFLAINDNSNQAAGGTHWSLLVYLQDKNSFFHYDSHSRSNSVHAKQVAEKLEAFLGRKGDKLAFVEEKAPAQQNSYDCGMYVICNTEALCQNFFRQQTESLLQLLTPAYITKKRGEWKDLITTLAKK
SENP6 inh: SENP6 protease inhibition; Q9GZR1; AID 2599; Recombinant SENP6 catalytic domain, aminoluciferin luminescence; inhibition, % at 10 µM; 330,000 compounds, 1.8% hits;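 active = inhibition above about 50% at the single tested dose, limit read from the data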
SENP8 block-2: SENP8 protease inhibition | AID 2540 | 330,000 compounds, 1.2% hits | inhibition, % at 10 µM | Q96LD8 | purified SENP8, Z-RLRGG-aminoluciferin cleavage, luminescence; in the data active = inhibition above about 50%
HSP90 inh: inhibitors of HSP90 luciferase refolding in rabbit reticulocyte lysate | luciferase refolding luminescence, 3 h | inhibition, % at 5.6 µM | 290,000 compounds, 0.91% hits;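 active = inhibition above the screen-wide mean plus 3 SD, computed separately per campaign, cut at about 16% in these data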;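 also: inhibitors lower the luminescence because luciferase stays unfolded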
SENP8 confirm: confirmation of human SENP8 protease inhibitors. shares compounds with SENP7 inh. AID 488912. 6,200 compounds, 40% hits. Recombinant SENP8, Z-RLRGG-aminoluciferin luminescence, 60 min. inhibition, % at 12.5 µM;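 active = mean inhibition across replicates above about 50%, limit read from the data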
SENP6 confirm: human SENP6 inhibition, confirmed | AID 488915 | 6,200 compounds, 58% hits | recombinant SENP6, Z-RLRGG-aminoluciferin luminescence | shares compounds with SENP7 inh | inhibition, % at 12.5 µM
SENP7 conf: confirmation of human SENP7 protease inhibitors; shares compounds with SENP7 inh; recombinant SENP7, Z-RLRGG-aminoluciferin luminescence, 40 min; inhibition, % at 12.5 µM; 6,200 compounds, 69% hits; AID 488917
Casp3 SENP sel: caspase-3 inhibition (SENP selectivity assay) | shares compounds with SENP7 inh | purified caspase-3, Z-DEVD-aminoluciferin luminescence, 60 min | inhibition, % at 12.5 µM | 6,200 compounds, 60% hits | AID 488918;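 active = mean inhibition above about 50%, limit read from the data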
Target sequence (P42574 28-227 limits assumed): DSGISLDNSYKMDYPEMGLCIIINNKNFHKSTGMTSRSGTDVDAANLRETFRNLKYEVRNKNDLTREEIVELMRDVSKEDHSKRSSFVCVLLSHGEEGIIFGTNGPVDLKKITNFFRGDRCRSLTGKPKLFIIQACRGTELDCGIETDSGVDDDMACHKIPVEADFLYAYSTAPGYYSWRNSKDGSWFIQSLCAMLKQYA
Luc interf: luminescence interference (SENP counter-screen); shares compounds with SENP7 inh; inhibition, % at 12.5 µM; 6,200 compounds, 39% hits; AID 488919; Pre-incubated SENP8/Z-RLRGG-aminoluciferin, luciferase luminescence interference;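 active = mean inhibition above about 50% when retested at one dose, limit read from the data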
Each line names hits and unclear results; the compound was inactive in the other large screens (follow-up assays come after a bar, where shown).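 The calls were made as follows, unless noted: active = mean inhibition above about 50% in the one-dose retest (limit read from the data); inactive = the rest.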

O=C(Nc1ccc(Cl)cc1)Nc1ccccc1Sc1ncc([N+](=O)[O-])s1	SENP7 inh 95.1, SENP6 inh 99.2, SENP8 block-2 96.3 | SENP8 confirm 100.0 | SENP6 confirm 101.1 | SENP7 conf 104.0 | Casp3 SENP sel 99.8 | Luc interf inactive
O=[N+]([O-])c1ccc(-c2csc(N3CCCCCC3)n2)cc1	none
O=C1C=C(Nc2ccccc2O)c2ccccc2C1=O	SENP6 inh 88, SENP8 block-2 77 | SENP8 confirm inactive | SENP6 confirm 86 | SENP7 conf 67 | Casp3 SENP sel inactive | Luc interf inactive
Cc1ccc(C(=O)NCC(=O)OCC(=O)N(CC(C)C)c2c(N)n(Cc3ccccc3)c(=O)[nH]c2=O)cc1C	none (no result: HSP90 inh)
COc1ccc(Nc2nc3ccccc3s2)cc1	SENP7 inh 68.9, SENP6 inh 74.6, SENP8 block-2 61.7 | SENP8 confirm 66.5 | SENP6 confirm 65.7 | SENP7 conf 88.7 | Casp3 SENP sel 50.3 | Luc interf inactive
O=C(CSc1nnc(-c2cccnc2)n1C1CCCCC1)NC1CCCC1	none
CCCSc1cc(NCCOC(=O)CCC)c([N+](=O)[O-])c2nonc12	none
Cc1ccc(N=Nc2c(N)n(-c3ccccc3)[nH]c2=O)cc1	SENP7 inh 82, SENP6 inh 76, SENP8 block-2 54 | SENP8 confirm inactive | SENP6 confirm inactive | SENP7 conf inactive | Casp3 SENP sel inactive | Luc interf inactive
COc1cc(OC)c(C(=O)Oc2ccc3c(c2)OCO3)cc1OC	none
Cc1nc(CCNC(=O)c2cc(COc3ccc(F)cc3Cl)on2)sc1C	none
COc1cc2sc3ccc(C#CC4(O)CCCCC4)cc3c(=O)c2cc1OC	SENP7 inh 99.2, SENP6 inh 97.8, SENP8 block-2 94.3 (no result: HSP90 inh) | SENP8 confirm 66.5 | SENP6 confirm 69.8 | SENP7 conf 91.0 | Casp3 SENP sel 80.8 | Luc interf inactive
COc1ccc(/C=C/c2nc(-c3ccccc3O)n[nH]2)cc1OC	SENP6 inh 67 | SENP8 confirm 65 | SENP6 confirm 63 | SENP7 conf 85 | Casp3 SENP sel inactive | Luc interf inactive
O=C(N/N=C/c1cc2c(cc1Cl)OCO2)c1ccccn1	SENP6 inh 66 | SENP8 confirm inactive | SENP6 confirm inactive | SENP7 conf inactive | Casp3 SENP sel 52 | Luc interf inactive
COc1ccc(N=Nc2ccc(CO)cc2)cc1	SENP7 inh 65.8, SENP6 inh 50.6 (no result: HSP90 inh) | SENP8 confirm 61.1 | SENP6 confirm 58.4 | SENP7 conf 83.4 | Casp3 SENP sel 59.6 | Luc interf inactive
COc1ccc(S(=O)(=O)N2CCC(C(=O)N[C@H](C(=O)NCc3ccccc3)C(C)C)CC2)cc1	none (no result: SENP7 inh, SENP6 inh, SENP8 block-2, HSP90 inh)
O=C(NNC(=S)NC(=O)c1ccccc1[N+](=O)[O-])c1ccccc1O	none
Cn1sc(NC(=O)c2ccccc2Cl)nc1=O	none
Cc1ccc2[nH]cc(/C=C/c3cc[n+](C)cc3)c2c1	none
CCn1c(Cc2ccccc2)nnc1SC(C)C(=O)NC1CC1 (configuration not stated)	SENP8 block-2 91.2 (no result: HSP90 inh) | SENP8 confirm inactive | SENP6 confirm inactive | SENP7 conf inactive | Casp3 SENP sel inactive | Luc interf inactive
Fc1ccc2nc(Nc3nc4c(F)cccc4s3)sc2c1	none
Clc1ccc(/C=N/NC2=Nc3cccc4cccc2c34)cc1	none
Cc1sc2nc(CSCC(=O)N(CCC#N)c3ccccc3F)[nH]c(=O)c2c1C	none (no result: HSP90 inh)
CCOc1ccccc1NC(=O)Nc1ccc2c(c1)OCO2	SENP7 inh 85.3, SENP6 inh 86.1, SENP8 block-2 72.1 | SENP8 confirm inactive | SENP6 confirm 81.3 | SENP7 conf 96.7 | Casp3 SENP sel 79.1 | Luc interf 79.2
Cc1ccc(C(=O)NNC(=O)CCn2nnc3ccccc32)cc1	none
O=C(O)c1ccc(/C=C2\SC(=S)N(Nc3ccccc3)C2=O)cc1	SENP7 inh 78, SENP6 inh 95, SENP8 block-2 82 | SENP8 confirm 92 | SENP6 confirm 92 | SENP7 conf 98 | Casp3 SENP sel 84 | Luc interf 76
CCOC(=O)C1=C(C)NC(=O)NC1c1ccc(OC)c(Cl)c1 (configuration not stated)	none
CCOc1ccc(/C=C2\SC(=S)N(CCC(=O)O)C2=O)cc1	SENP7 inh 60, SENP6 inh 99, SENP8 block-2 97 | SENP8 confirm 97 | SENP6 confirm 100 | SENP7 conf 103 | Casp3 SENP sel inactive | Luc interf 92
O=C(NC1CCCCC1)C(c1ccccc1)N(Cc1ccco1)C(=O)c1csnn1 (configuration not stated)	none
C(=N\NC1=Nc2cccc3cccc1c23)/c1ccccc1	SENP6 inh 61.8 | SENP8 confirm inactive | SENP6 confirm inactive | SENP7 conf 83.4 | Casp3 SENP sel inactive | Luc interf inactive
COc1cc2c(cc1OC)-c1cc(Nc3ccc(C)cc3)nc(=O)n1CC2	none
CC1CCN(S(=O)(=O)c2ccc3c(c2)c(=O)c(C(=O)NCc2ccco2)cn3C)CC1	none
Clc1ccccc1Nc1nc(-c2cccnc2)cs1	SENP7 inh 83, SENP6 inh 88, SENP8 block-2 74 | SENP8 confirm 89 | SENP6 confirm 86 | SENP7 conf 97 | Casp3 SENP sel 66 | Luc interf 53
N/C(=N\OC(=O)c1ccc2c(c1)OCO2)c1ccc([N+](=O)[O-])cc1	none
Cc1cc(C)nc(-n2nc(C)c(Br)c2Nc2ccc(Br)cc2)n1	none
Cc1cc(C(=O)N2CCN(c3ccccc3O)CC2)c(C)o1	none (no result: HSP90 inh)
O=C(NCCNC(=O)c1cc(F)cc(F)c1)c1cc(F)cc(F)c1	none
Cc1ccn2c(C(=O)c3ccc(Cl)cc3)cnc2c1	SENP7 inh 52, SENP6 inh 70, HSP90 inh 22 | SENP8 confirm inactive | SENP6 confirm inactive | SENP7 conf 70 | Casp3 SENP sel 62 | Luc interf inactive
CC(O)Cc1cn([C@@H](CCCCNC(=O)OC(C)(C)C)C(=O)N2CCN(C(=O)OC(C)(C)C)CC2)nn1 (some centres not stated)	none
CS/C(Nc1cc(Cl)ccc1Cl)=C(/C#N)C(=O)c1ccco1	SENP7 inh 89, SENP6 inh 97, SENP8 block-2 94 | SENP8 confirm 92 | SENP6 confirm 94 | SENP7 conf 98 | Casp3 SENP sel 91 | Luc interf 97
